# “And” between values parts separate entries of the source, which are not always exact repeats. Equal values may be shown once. Where a name gives a salt, the structure may show the parent alone. Hit rate of the full screen: of about 5,800 compounds, about 620 (11%) showed activity. Shown is part of a subset that was picked to be rich in actives. Values without a mark were called inactive.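 Rule for the calls: active = score above a cut-off or among the top three wells of a plate; in these data no inactive exceeds 0.85.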
# Tested on: primary human hepatic stellate cells (donor 1)
# Assay: scaled lipid accumulation score (0 = DMSO-like, 1 = nortriptyline-like); higher = stronger HSC inactivation (lipid re-accumulation), active = hit call of the paper
# Details: 48 h
# Method: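 Primary lipid accumulation screen in primary human hepatic stellate cell myofibroblasts (donor 1, passage 8) in 384-well plates. 100 nL of library compound was pin-transferred into 30 µL medium in duplicate, and cells were treated for 48 h. The 'Scaled' score combines distance from plate baseline, toxicity and reproducibility penalties, and is normalised to nortriptyline (positive) and DMSO (negative) controls on each plate. A hit is defined as scaled >0.85 or among the top 3 wells per plate.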
# [1] = library stock concentration: 3.33 mM
# [2] = library stock concentration: 10 mM
# [3] = library stock concentration: 1 mM
# [4] = library stock concentration: 400 uM
# [5] = library stock concentration: 2 mM
smiles,measurement,setting,value
CCOC(=O)Nc1cc(-c2ccc(C)c(NS(C)(=O)=O)c2)nn2c(C)nnc12 [Bromosporine],scaled lipid accumulation score,[1],0.166
same,scaled lipid accumulation score,[2],0.621
CCCCCCCCCCCCCCCCOC[C@H](CO)OC(C)=O [Hexadecyl Acetyl Glycerol],scaled lipid accumulation score,[3],≤ 0
CNC(=O)c1c(F)cccc1Nc1nc(Nc2cc3c(cc2OC)CCN3C(=O)CN(C)C)nc2[nH]ccc12 [listing 1 of 2 here],scaled lipid accumulation score,[1],0.98 (active)
CNC(=O)c1ccccc1Nc1nc(Nc2ccc(N3CCOCC3)cc2OC)ncc1Cl,scaled lipid accumulation score,library stock concentration: 80 uM,≤ -0.016
same,scaled lipid accumulation score,[4],≤ -0.016
same,scaled lipid accumulation score,[5],≤ -0.016
same,scaled lipid accumulation score,[1],≤ 0
same,scaled lipid accumulation score,[2],≤ 0 and ≤ -0.016
CNC(=O)c1c(F)cccc1Nc1nc(Nc2cc3c(cc2OC)CCN3C(=O)CN(C)C)nc2[nH]ccc12 [listing 2 of 2 here],scaled lipid accumulation score,[2],0.776
O=C(c1ccc2c(c1)OCCO2)N1CCCCC1,scaled lipid accumulation score,[2],≤ -0.07
COC(=O)C1=CC[C@@]23CC[C@@H]([C@@](C)(/C=C/C=C(\C)C(=O)O)OC2=O)[C@@]3(OC(C)=O)CC1 [Pseudolaric Acid B],scaled lipid accumulation score,[3],≤ 0
CCCC[C@H](C)C[C@H](O)/C=C/[C@H]1[C@H](O)CC(=O)[C@@H]1CCCCC(CC(=O)O)OC (some centres not stated) [3-methoxy Limaprost],scaled lipid accumulation score,[3],0.012
"CCCCCC(=O)OC[C@H](CO)OC(=O)CCCCC [1,2-Dihexanoyl-sn-glycerol]",scaled lipid accumulation score,[3],0.007
CC(C)(CO)Cc1cc(C(C)(C)C)c(O)c(C(C)(C)C)c1 [listing 1 of 2 here],scaled lipid accumulation score,[2],0.861 (active)
CC(C)(C=O)Cc1cc(C(C)(C)C)c(O)c(C(C)(C)C)c1,scaled lipid accumulation score,[2],0.21 and ≤ -0.006
CC(C)(CO)Cc1cc(C(C)(C)C)c(O)c(C(C)(C)C)c1 [listing 2 of 2 here],scaled lipid accumulation score,[2],0.139
N.N.O=C([O-])C[O-].[Pt+2] [Nedaplatin],scaled lipid accumulation score,library stock concentration: 6.6 mM,0.028
CC(C)[C@@H](O)CC[C@@H](C)[C@H]1CC[C@H]2[C@@H]3CC=C4C[C@@H](O)CC[C@]4(C)[C@H]3CC[C@]12C [24(S)-hydroxycholesterol],scaled lipid accumulation score,library stock concentration: 12.4 mM,0.006
CN(C)Cc1ccc(-c2nc3cccc4c3n2CCNC4=O)cc1,scaled lipid accumulation score,[1],0.037
same,scaled lipid accumulation score,[2],0.491
COc1ccc([C@@H]2CC(=O)c3c(O)cc(O[C@@H]4O[C@H](CO)[C@@H](O)[C@H](O)[C@H]4O[C@@H]4O[C@@H](C)[C@H](O)[C@@H](O)[C@H]4O)cc3O2)cc1O [Neohesperidin],scaled lipid accumulation score,[1],≤ 0
same,scaled lipid accumulation score,[2],0.039
C[C@H](NC(=O)C(C#N)=Cc1cccc(Br)n1)c1ccccc1,scaled lipid accumulation score,[1],1.05 (active)
C[C@H](NC(=O)/C(C#N)=C/c1cccc(Br)n1)c1ccccc1,scaled lipid accumulation score,[2],0.586
CCC[C@H](NC(=O)/C(C#N)=C/c1cccc(Br)n1)c1ccccc1 [Degrasyn (WP1130)],scaled lipid accumulation score,[1],0.369
same,scaled lipid accumulation score,[2],0.703
CC(=O)OCOC(=O)CN(CC(=O)OCOC(C)=O)c1ccccc1OCCOc1ccccc1N(CC(=O)OCOC(C)=O)CC(=O)OCOC(C)=O,scaled lipid accumulation score,[1],≤ -0.009
same,scaled lipid accumulation score,[2],0.697
CC(C)C[C@H](NC(=O)[C@H]1O[C@@H]1C(=O)O)C(=O)NCCCCN=C(N)N,scaled lipid accumulation score,[1],0.177
same,scaled lipid accumulation score,[2],≤ 0 and ≤ -0.07
C=C[C@@]1(C)C[C@@H](OC(=O)CS[C@@H]2C[C@H]3CC[C@@H](C2)N3C)[C@@]2(C)[C@@H]3C(=O)CC[C@@]3(CC[C@@H]2C)[C@@H](C)[C@@H]1O [Retapamulin],scaled lipid accumulation score,[2],0.947 (active)
C=C[C@]1(C)C[C@@H](OC(=O)CSC(C)(C)CNC(=O)[C@H](N)C(C)C)[C@]2(C)[C@H](C)CC[C@]3(CCC(=O)[C@H]32)[C@@H](C)[C@@H]1O [Valnemulin HCl],scaled lipid accumulation score,[1],≤ 0
same,scaled lipid accumulation score,[2],0.491
C=C[C@]1(C)C[C@@H](OC(=O)CS[C@@H]2C[C@H]3CC[C@@H](C2)N3C)[C@]2(C)[C@H](C)CC[C@]3(CCC(=O)[C@H]32)[C@@H](C)[C@@H]1O [Retapamulin],scaled lipid accumulation score,[1],0.412
Clc1ccc(C(c2ccc(Cl)cc2)[n+]2ccn(CC(OCc3ccc(Cl)cc3Cl)c3ccc(Cl)cc3Cl)c2)cc1 (configuration not stated) [Calmidazolium chloride],scaled lipid accumulation score,[2],0.037
O=C(O[C@H]1CN2CCC1CC2)N1CCc2ccccc2[C@@H]1c1ccccc1,scaled lipid accumulation score,[2],0.352
O=C(O[C@H]1CN2CCC1CC2)N1CCc2ccccc2[C@@H]1c1ccccc1 [Solifenacin succinate],scaled lipid accumulation score,[1],0.293
O=C(NCc1ccc(Cl)c(Cl)c1)O[C@H]1CCc2ccccc21,scaled lipid accumulation score,[3],0.061
O=C(O)CCC(=O)O.O=C(O[C@H]1CN2CCC1CC2)N1CCc2ccccc2[C@@H]1c1ccccc1 [Solifenacin succinate],scaled lipid accumulation score,[2],1.3 (active)
CC/C=C\C/C=C\C/C=C\CCCCCCCC(=O)O [Linolenic acid (18:3 n-3)],scaled lipid accumulation score,[3],≤ -0.021
CC/C=C\C/C=C\C/C=C\CCCCCCCC(=O)O [.alpha.-Linolenic Acid],scaled lipid accumulation score,[3],0.009
CC(=O)O[C@H]1Cc2ccccc2N(C(N)=O)c2ccccc21,scaled lipid accumulation score,[2],≤ 0
CCCC[P+](CCCC)(CCCC)Cc1ccc(NC(=O)C(Cc2ccc3ccccc3c2)NC(=NC2CCCCC2)NC2CCCCC2)cc1 (configuration not stated),scaled lipid accumulation score,[2],0.797
CNCc1ccc(-c2cc(-c3nc(-c4ccc(S(=O)(=O)C(C)C)cc4)cnc3N)on2)cc1 [listing 1 of 2 here],scaled lipid accumulation score,[2],0.254
CNCc1ccc(-c2cc(-c3nc(-c4ccc(S(=O)(=O)C(C)C)cc4)cnc3N)on2)cc1 [listing 2 of 2 here],scaled lipid accumulation score,[1],1.12 (active)
CCCCCCCC/C=C\CCCCCCCC(=O)OCC [Oleic Acid ethyl ester],scaled lipid accumulation score,[3],0.015
O=C(CO)N1CCC(c2n[nH]c(-c3ccc(Cl)cc3)c2-c2ccncn2)CC1,scaled lipid accumulation score,[4],≤ -0.005
same,scaled lipid accumulation score,[5],≤ -0.005
same,scaled lipid accumulation score,[2],≤ -0.005
OC(CNCC(O)C1CCc2cc(F)ccc2O1)C1CCc2cc(F)ccc2O1 (configuration not stated) [Nebivolol],scaled lipid accumulation score,[1],0.769
same,scaled lipid accumulation score,[2],≤ 0
Cl.O[C@H](CNC[C@@H](O)[C@H]1CCc2cc(F)ccc2O1)[C@@H]1CCc2cc(F)ccc2O1 [Nebivolol hydrochloride],scaled lipid accumulation score,[2],0.861 (active)
CCCCCC(=O)/C=C/[C@@H]1[C@H](C/C=C\CCCC(=O)O)[C@H](O)C[C@H]1O [8-iso-15-keto Prostaglandin F2.beta.],scaled lipid accumulation score,[3],≤ 0
COC(=O)c1ccc(O)c2nc3c(C=O)c(O)cc(O)c3nc12 [Lomofungin],scaled lipid accumulation score,library stock concentration: 6.4 mM,≤ -0.006
Cn1cc(C(=O)OCC2CCN(CCNS(C)(=O)=O)CC2)c2ccccc21 [listing 1 of 2 here],scaled lipid accumulation score,[2],0.925 (active)
Cn1cc(C(=O)OCC2CCN(CCNS(C)(=O)=O)CC2)c2ccccc21 [listing 2 of 2 here],scaled lipid accumulation score,[2],0.41
COc1[nH]c2ccc(F)cc2c1C(=O)OCC1CCN(CCNS(C)(=O)=O)CC1.NS(=O)(=O)O,scaled lipid accumulation score,[2],0.298
C/C=C1\[C@H]2C=C(C)C[C@]1(N)c1ccc(=O)[nH]c1C2 [(-)-Huperzine A],scaled lipid accumulation score,library stock concentration: 20.6 mM,0.185
C/C=C1\[C@H]2C=C(C)C[C@]1(N)c1ccc(=O)[nH]c1C2,scaled lipid accumulation score,[2],≤ 0
CC(C)(C)C(=O)Nc1ccccc1 [N-Pivaloylaniline],scaled lipid accumulation score,[3],0.066
CC(C)=CCC/C(C)=C/CC/C(C)=C/CC[C@]1(C)CCc2cc(O)cc(C)c2O1 [.delta.-Tocotrienol],scaled lipid accumulation score,[3],≤ 0
CC(C)[C@@H]1NC(=O)[C@H](Cc2ccccc2)NC(=O)[C@@H](CC(=O)O)NC(=O)CNC(=O)[C@H](CCCN=C(N)N)NC1=O [Cyclo [Arg-Gly-Asp-D-Phe-Val]],scaled lipid accumulation score,library stock concentration: 8.7 mM,≤ -0.003
CN[C@H]1CC[C@@H](c2ccc(Cl)c(Cl)c2)c2ccccc21 [Sertraline] [listing 1 of 2 here],scaled lipid accumulation score,[2],0.147 and 0.63
CN[C@H]1CC[C@@H](c2ccc(Cl)c(Cl)c2)c2ccccc21 [Sertraline HCl],scaled lipid accumulation score,[1],0.103
same,scaled lipid accumulation score,[2],0.033
CN[C@H]1CC[C@@H](c2ccc(Cl)c(Cl)c2)c2ccccc21 [Sertraline] [listing 2 of 2 here],scaled lipid accumulation score,,1.23 (active)
CN[C@H]1CC[C@@H](c2ccc(Cl)c(Cl)c2)c2ccccc21 [Sertraline hydrochloride],scaled lipid accumulation score,library stock concentration: 5.8 mM,0.777
same,scaled lipid accumulation score,[2],≤ -0.055 and 0.281 and 0.318
CC(C)[C@H](NC(=O)CNC(=O)OC(C)(C)C)C(=O)N[C@H](C=O)C(C)C,scaled lipid accumulation score,library stock concentration: 14 mM,0.022
CCOC(=O)Oc1c(OC)cc(C(=O)O[C@@H]2C[C@@H]3CN4CCc5c([nH]c6cc(OC)ccc56)[C@H]4C[C@@H]3[C@H](C(=O)OC)[C@H]2OC)cc1OC [Syrosingopine],scaled lipid accumulation score,,0.248
COc1ccc2c3c([nH]c2c1)[C@H]1C[C@H]2[C@H](C[C@@H](O)[C@H](OC)[C@H]2C(=O)O)CN1CC3 [Reserpinic acid hydrochloride],scaled lipid accumulation score,,≤ 0
COC(=O)[C@H]1[C@H]2C[C@@H]3c4[nH]c5cc(OC)ccc5c4CCN3C[C@H]2C[C@@H](OC(=O)c2cc(OC)c(OC)c(OC)c2)[C@@H]1OC [Reserpine] [listing 1 of 3 here],scaled lipid accumulation score,[2],1.18 (active)
COC(=O)[C@H]1[C@H]2C[C@@H]3c4[nH]c5cc(OC)ccc5c4CCN3C[C@H]2C[C@@H](OC(=O)/C=C/c2cc(OC)c(OC)c(OC)c2)[C@@H]1OC [Rescinnamin],scaled lipid accumulation score,,0.478
COC(=O)[C@H]1[C@H]2C[C@@H]3c4[nH]c5cc(OC)ccc5c4CCN3C[C@H]2C[C@@H](OC(=O)c2cc(OC)c(OC)c(OC)c2)[C@@H]1OC [Reserpine] [listing 2 of 3 here],scaled lipid accumulation score,,≤ 0
same,scaled lipid accumulation score,[2],0.574 and 0.771
COC(=O)[C@H]1[C@H]2C[C@@H]3c4[nH]c5cc(OC)ccc5c4CCN3C[C@H]2C[C@@H](OC(=O)c2cc(OC)c(OC)c(OC)c2)[C@@H]1OC [Reserpine] [listing 3 of 3 here],scaled lipid accumulation score,[2],0.944 (active)

# From the supplement of paper PMC9135407
